# Laboratory results from PubChem BioAssay (Tox21).
# Values joined by “and” are separate entries in the source; they are usually repeats but may differ in a detail not shown here. Equal entries are not always repeated. Records with an inconclusive call do not appear. Entries that show only a call come without a potency. Where a structure was tested more than once in an assay, its records may differ in their call. Active and inactive are the calls of the source. Unless noted, calls follow the shape of the dose curve; as a rule, active = well fitted curve in the direction sought with a large enough effect in the repeat runs; inconclusive = weak or mixed curves; inactive = no such curve, though single readings can be large; an effect the other way counts as inactive or inconclusive.
# Tests used:
# [1] = qHTS RealTime-Glo MT Cell Viability Assay in HEK293 cells - 0 hour (AID 1224880); also: top concentration of the series differs between compounds; nearly all actives have a fitted effect of over 45% in size
# Summary of the method: (§1)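 Luminescence readout at each listed time point; HEK293, 600 cells/well, RealTime-Glo MT reagent added with cells; compounds pinned (23 nL in DMSO) after 5 h at 37 C; continuous culture at 37 C.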
# [2] = A CellTox Green Cytotoxicity Assay to monitor cytotoxicity in HEK293 cells - 32 hour (AID 1224881); also: nearly all actives have a fitted effect of over 40% in size
# Summary of the method: (§2)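 Read-out: fluorescence of a cell-impermeant cyanine dye staining DNA of dead cells, proportional to cytotoxicity. HEK293, 600 cells/well with reagent, compound (23 nL DMSO) added after 5 h; reads at 0, 8, 16, 24, 32, 40 h.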
# [3] = A CellTox Green Cytotoxicity Assay to monitor cytotoxicity in HepG2 cells - 0 hour (AID 1224882); also: nearly all actives have a fitted effect of over 35% in size
# Summary of the method: (§3)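 HepG2, 600 cells/well premixed w/ CellTox Green; 5 h settle, 37 C/5% CO2; pintool cpd add (DMSO); 37 C, 40 h; fluorescence read at 0, 8, 16, 24, 32, 40 h.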
# [4] = A CellTox Green Cytotoxicity Assay to monitor cytotoxicity in HepG2 cells - 32 hour (AID 1224883); also: nearly all actives have a fitted effect of over 50% in size
# Summary of the method: as §3
# [5] = A CellTox Green Cytotoxicity Assay to monitor cytotoxicity in HEK293 cells - 8 hour (AID 1224884); also: nearly all actives have a fitted effect of over 35% in size
# Summary of the method: as §2
# [6] = qHTS RealTime-Glo MT Cell Viability Assay in HepG2 cells - 16 hour (AID 1224885); also: nearly all actives have a fitted effect of over 50% in size
# Summary of the method: (§4)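 HepG2 cells (600/well) were dispensed with RealTime-Glo reagents, incubated 5 h at 37 °C, then treated with compounds in DMSO for up to 40 h. Nonlytic NanoLuc luminescence reflecting viable cells was read at each stated time point.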
# [7] = qHTS RealTime-Glo MT Cell Viability Assay in HEK293 cells - 24 hour (AID 1224886); also: top concentration of the series differs between compounds; nearly all actives have a fitted effect of over 50% in size
# Summary of the method: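 HEK293 cells seeded with NanoLuc/prosubstrate reagent, rested 5 h at 37 C, then dosed and kept at 37 C up to 40 h. Nonlytic real-time luminescence from viable cells read at 0, 8, 16, 24, 32 and 40 h.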
# [8] = qHTS RealTime-Glo MT Cell Viability Assay in HEK293 cells - 8 hour (AID 1224887); also: top concentration of the series differs between compounds; nearly all actives have a fitted effect of over 50% in size
# Summary of the method: as §1
# [9] = A CellTox Green Cytotoxicity Assay to monitor cytotoxicity in HEK293 cells - 16 hour (AID 1224888); also: nearly all actives have a fitted effect of over 35% in size
# Summary of the method: as §2
# [10] = qHTS RealTime-Glo MT Cell Viability Assay in HepG2 cells - 0 hour (AID 1224889); also: nearly all actives have a fitted effect of over 50% in size
# Summary of the method: as §4
# [11] = A CellTox Green Cytotoxicity Assay to monitor cytotoxicity in HepG2 cells - 8 hour (AID 1224890); also: nearly all actives have a fitted effect of over 45% in size
# Summary of the method: as §3
# [12] = qHTS assay to identify small molecule antagonists of the estrogen receptor alpha (ER-alpha) signaling pathway using the BG1 cell line in the presence of 0.1 nM 17-beta-estradiol - cell viability counter screen (AID 1259241); also: nearly all actives have a fitted effect of over 40% in size
# Summary of the method: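 VM7Luc4E2 cells (endogenous ER-alpha, 4×ERE-luciferase), hormone-starved 5 days in charcoal-stripped FBS, were treated with compounds plus 0.1 nM 17beta-estradiol for 22 hr at 37C; viability read in same wells as CellTiter-Fluor live-cell protease fluorescence.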
# [13] = qHTS assay to identify small molecule antagonists of the androgen receptor (AR) signaling pathway using the MDA cell line in the presence of 0.5 nM R1881 - cell viability counter screen (AID 1259242); also: nearly all actives have a fitted effect of over 45% in size
# Summary of the method: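 Live-cell protease fluorescence, CellTiter-Fluor, 30 min at 37C. Cells: MDA-kb2, 3,000/well, preincubated 5 hr. Compounds plus 0.5 nM R1881 final, 16 hr, 37C, 0% CO2.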
# [14] = qHTS assay to identify small molecule HDAC inhibitors (AID 1259364);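 also: wild-type HCT-116 cells with endogenous class I/II HDAC activity; top concentration of the series differs between compounds; nearly all actives have a fitted effect of over 45% in size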
# Summary of the method: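 HCT-116 (wild type), 1,500 cells/well, overnight; compound 2 hr 37C 5% CO2; HDAC-Glo I/II reagent 30 min RT; luminescence readout.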
# [15] = qHTS assay to identify small molecule HDAC inhibitors - cell viability counter screen (AID 1259365)
# Summary of the method: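 Wild-type HCT-116 cells were seeded at 1,500 per well, incubated overnight at 37 C, then exposed to compounds in DMSO for 2hr. Viability was read by CellTiter-Glo luminescence after 30min at room temperature.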
# [16] = qHTS assay to identify small molecule agonists of the sonic hedgehog signaling (Shh) pathway - cell viability counter screen (AID 1259366); also: nearly all actives have a fitted effect of over 50% in size; also: potency is read from the fitted curve at half-maximal effect
# Summary of the method: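 NIH/3T3-derived 3T3 Gli1-Luc cells (stable Gli1-responsive firefly luciferase reporter) were seeded, rested 4 hr at 37 C/5% CO2, then exposed to compounds in DMSO for 24 hr; viability was read by CellTiter-Fluor fluorescence in the same wells.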
# [17] = qHTS assay to identify small molecule antagonists of the sonic hedgehog signaling (Shh) pathway - cell viability counter screen (AID 1259367); also: nearly all actives have a fitted effect of over 55% in size; also: potency is read from the fitted curve at half-maximal effect
# Summary of the method: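 Tox21 library chemicals were tested on a Gli1-Luc NIH/3T3 clone (2,000 cells/well) stimulated by conditioned medium; viability was quantified as fluorescence from CellTiter-Fluor reagent added at 23 hr.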
# [18] = biological target: Androgen receptor (Homo sapiens) (UniProt P10275); assay: qHTS assay to identify small molecule antagonists of the androgen receptor (AR) signaling pathway using the MDA cell line in the presence of 0.5 nM R1881 (AID 1259243); also: nearly all actives have a fitted effect of over 50% in size; also: potency is read from the fitted curve at half-maximal effect
# Androgen receptor (Homo sapiens), sequence (P10275 whole entry, looked up): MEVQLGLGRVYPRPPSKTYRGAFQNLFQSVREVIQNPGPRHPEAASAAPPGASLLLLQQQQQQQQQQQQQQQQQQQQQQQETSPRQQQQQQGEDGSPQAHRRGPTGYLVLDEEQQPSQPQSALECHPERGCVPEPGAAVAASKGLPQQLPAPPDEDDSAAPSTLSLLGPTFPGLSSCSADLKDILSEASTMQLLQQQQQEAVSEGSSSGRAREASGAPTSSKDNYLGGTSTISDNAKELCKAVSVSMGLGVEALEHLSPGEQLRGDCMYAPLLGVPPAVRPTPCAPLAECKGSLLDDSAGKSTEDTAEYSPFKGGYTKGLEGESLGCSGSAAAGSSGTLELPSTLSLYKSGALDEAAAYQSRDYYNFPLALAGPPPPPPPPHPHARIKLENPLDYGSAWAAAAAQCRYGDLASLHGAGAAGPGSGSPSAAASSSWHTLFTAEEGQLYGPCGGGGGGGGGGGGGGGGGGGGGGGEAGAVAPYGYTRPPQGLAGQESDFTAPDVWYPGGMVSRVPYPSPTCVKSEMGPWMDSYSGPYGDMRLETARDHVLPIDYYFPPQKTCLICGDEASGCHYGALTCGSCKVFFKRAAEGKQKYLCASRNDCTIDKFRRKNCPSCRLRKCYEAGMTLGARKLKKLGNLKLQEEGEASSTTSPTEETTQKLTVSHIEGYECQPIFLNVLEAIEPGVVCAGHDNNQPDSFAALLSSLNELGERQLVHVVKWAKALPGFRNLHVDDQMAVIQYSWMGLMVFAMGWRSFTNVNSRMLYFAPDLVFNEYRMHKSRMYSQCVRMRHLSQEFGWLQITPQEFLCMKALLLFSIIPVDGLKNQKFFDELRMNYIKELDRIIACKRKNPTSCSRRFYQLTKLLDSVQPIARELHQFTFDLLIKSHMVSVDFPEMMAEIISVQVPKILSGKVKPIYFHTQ
# Summary of the method: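 MDA-kb2, MMTV-luc (AR/GR elements); 3,000 cells/well; cpd + 0.5 nM R1881 final; 16 hr 37C, 0% CO2; ONE-Glo 30 min RT; luminescence.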
# [19] = biological target: Estrogen receptor (Homo sapiens) (UniProt P03372); assay: qHTS assay to identify small molecule antagonists of the estrogen receptor alpha (ER-alpha) signaling pathway using the BG1 cell line in the presence of 0.1 nM 17-beta-estradiol (AID 1259244); also: nearly all actives have a fitted effect of over 50% in size
# Estrogen receptor (Homo sapiens), sequence (P03372 whole entry, looked up): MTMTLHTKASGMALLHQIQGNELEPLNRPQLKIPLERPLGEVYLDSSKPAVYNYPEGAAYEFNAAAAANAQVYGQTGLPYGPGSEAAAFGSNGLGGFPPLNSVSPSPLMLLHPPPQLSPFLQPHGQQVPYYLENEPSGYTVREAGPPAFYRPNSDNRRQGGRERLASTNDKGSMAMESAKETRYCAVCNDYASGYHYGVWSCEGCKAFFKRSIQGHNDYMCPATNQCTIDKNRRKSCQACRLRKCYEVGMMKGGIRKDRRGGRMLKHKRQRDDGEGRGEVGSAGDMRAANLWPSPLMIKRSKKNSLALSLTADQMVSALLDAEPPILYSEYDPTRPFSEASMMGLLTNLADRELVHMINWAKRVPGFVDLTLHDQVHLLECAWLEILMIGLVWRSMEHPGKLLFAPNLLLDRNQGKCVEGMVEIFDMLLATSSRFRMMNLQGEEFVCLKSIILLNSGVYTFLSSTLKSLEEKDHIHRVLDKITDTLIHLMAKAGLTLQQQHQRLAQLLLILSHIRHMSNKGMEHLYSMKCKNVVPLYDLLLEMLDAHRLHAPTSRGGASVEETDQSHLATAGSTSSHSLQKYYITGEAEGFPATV
# Summary of the method: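 Luminescence after ONE-Glo (30 min, room temperature) measured ERE-luciferase activity in VM7Luc4E2 cells treated 22 h with compound and 0.1 nM final 17beta-estradiol as stimulator.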
# [20] = qHTS assay to identify small molecule phospholipidosis (PLD) inducers (AID 1259344; active = well fitted curve in the direction sought with a large enough effect; an effect the other way counts as inactive or inconclusive)
# Summary of the method: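 Image-based: LipidTOX Red pit count/intensity per well and per cell; HepG2, 24 h compound at 37 C, PFA fixation, Hoechst counterstain.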
Compound,outcome [1],Potency [2],Potency [3],Potency [4],Potency [5],outcome [6],outcome [7],outcome [8],Potency [9],outcome [10],Potency [11],outcome [12],outcome [13],Potency [14],outcome [15],Potency [16],Potency [17],Potency [18],Potency [19],Potency [20]
Nc1cccc(Cl)c1,inactive,inactive,inactive,inactive,inactive,inactive,inactive,inactive,inactive,inactive,inactive,inactive,inactive,inactive,inactive,inactive,–,–,–,–
CCCCCCCCCCCCCCCCCC(=O)O,inactive,inactive,inactive,inactive,inactive,inactive,inactive,inactive,inactive,inactive,inactive,inactive,inactive,inactive,inactive,inactive,inactive,–,–,–
CNC(=O)O/N=C/C(C)(C)S(C)(=O)=O,inactive,inactive,inactive,inactive,inactive,inactive,inactive,inactive,inactive,inactive,inactive,inactive,inactive,inactive,inactive,inactive,–,inactive,inactive,–
CC12CC1(C)C(=O)N(c1cc(Cl)cc(Cl)c1)C2=O (configuration not stated),inactive,inactive,inactive,inactive,inactive,inactive,inactive,inactive,inactive,inactive,inactive,inactive,–,inactive,inactive,inactive,–,1.21 µM (active) and 1.37 µM (active),–,–
Nc1nc(N)nc(NC2CC2)n1,inactive,inactive,inactive,inactive,inactive,inactive,inactive,inactive,inactive,inactive,inactive,inactive,inactive,inactive,inactive,inactive,–,–,–,inactive
Nc1ccc([As](=O)(O)O)cc1,inactive,inactive,inactive,inactive,inactive,inactive,inactive,inactive,inactive,inactive,inactive,inactive,inactive,inactive,inactive,inactive,inactive,–,inactive,inactive
CCCOC(=O)c1ccccc1C(=O)OCCC,inactive,inactive,inactive,inactive,inactive,inactive,inactive,inactive,inactive,inactive,inactive,inactive,inactive,inactive,inactive,inactive,inactive,–,–,–
CC(=O)C1CCOC1=O (configuration not stated),inactive,inactive,inactive,inactive,inactive,inactive,inactive,inactive,inactive,inactive,inactive,inactive,inactive,inactive,inactive,inactive,inactive,–,–,–
C=C(C)C(=O)OCC(CC)CCCC (configuration not stated),inactive,inactive,inactive,inactive,inactive,inactive,inactive,inactive,inactive,inactive,inactive,inactive,inactive,inactive,inactive,inactive,–,–,–,–
Nc1ccc(N)cc1,inactive,inactive,inactive,inactive,inactive,inactive,inactive,inactive,inactive,inactive,inactive,inactive,inactive,inactive,inactive,61.4 µM (active) and inactive,61.4 µM (active) and 54.5 µM (active) and inactive,–,–,inactive
O=C/C=C/c1ccccc1,inactive,inactive,inactive,inactive,inactive,inactive,inactive,inactive,inactive,inactive,inactive,inactive,inactive,inactive,inactive,inactive,–,–,–,inactive
O=C(O)C1C(C(=O)O)C2(Cl)C(Cl)=C(Cl)C1(Cl)C2(Cl)Cl (configuration not stated),inactive,inactive,inactive,inactive,inactive,inactive,inactive,inactive,inactive,inactive,inactive,inactive,inactive,inactive,inactive,inactive,inactive,–,–,–
Nc1ncc([N+](=O)[O-])s1,inactive,inactive,inactive,inactive,inactive,inactive,inactive,inactive,inactive,inactive,inactive,inactive,inactive,inactive,inactive,inactive,inactive,–,inactive,–
CCOP(=S)(OCC)Oc1cc(C)nc(C(C)C)n1,inactive,inactive,inactive,inactive,inactive,inactive,inactive,inactive,inactive,inactive,inactive,inactive,inactive,inactive,inactive,inactive,–,–,–,inactive
Cl/C=C/Cl,inactive,inactive,inactive,inactive,inactive,inactive,inactive,inactive,inactive,inactive,inactive,inactive,inactive,inactive,inactive,inactive,inactive,–,–,–
